Shown are actives, neighbours in structure and some others; about 3.7% of the full set was active somewhere.
BoNT-A LC inh2 = blocks Botulinum neurotoxin A light chain protease; multiplex microsphere protease substrate cleavage, flow cytometry; inhibition, % at 10 µM; 0.17% of 360,000 active; note: plate controls were buffer without enzyme for full effect and enzyme alone for no effect
Autofluor counter = flagged as autofluorescent in microsphere protease counterscreen. compound autofluorescence counterscreen, microsphere flow cytometry; active compounds read high. fluorescence intensity (test concentration not listed). 3.1% of 360,000 active. AID 624483; in the data active = fluorescence intensity above about 16000; inconclusive = no clear call, values can overlap the other calls
Anthrax LF inh2 = blocks Bacillus anthracis lethal factor protease. P15917. multiplex microsphere protease cleavage assay, LF. inhibition, % at 10 µM. 0.12% of 360,000 active. AID 588501; note: plate controls were buffer without enzyme for full effect and enzyme alone for no effect
Target sequence (P15917 whole entry, looked up): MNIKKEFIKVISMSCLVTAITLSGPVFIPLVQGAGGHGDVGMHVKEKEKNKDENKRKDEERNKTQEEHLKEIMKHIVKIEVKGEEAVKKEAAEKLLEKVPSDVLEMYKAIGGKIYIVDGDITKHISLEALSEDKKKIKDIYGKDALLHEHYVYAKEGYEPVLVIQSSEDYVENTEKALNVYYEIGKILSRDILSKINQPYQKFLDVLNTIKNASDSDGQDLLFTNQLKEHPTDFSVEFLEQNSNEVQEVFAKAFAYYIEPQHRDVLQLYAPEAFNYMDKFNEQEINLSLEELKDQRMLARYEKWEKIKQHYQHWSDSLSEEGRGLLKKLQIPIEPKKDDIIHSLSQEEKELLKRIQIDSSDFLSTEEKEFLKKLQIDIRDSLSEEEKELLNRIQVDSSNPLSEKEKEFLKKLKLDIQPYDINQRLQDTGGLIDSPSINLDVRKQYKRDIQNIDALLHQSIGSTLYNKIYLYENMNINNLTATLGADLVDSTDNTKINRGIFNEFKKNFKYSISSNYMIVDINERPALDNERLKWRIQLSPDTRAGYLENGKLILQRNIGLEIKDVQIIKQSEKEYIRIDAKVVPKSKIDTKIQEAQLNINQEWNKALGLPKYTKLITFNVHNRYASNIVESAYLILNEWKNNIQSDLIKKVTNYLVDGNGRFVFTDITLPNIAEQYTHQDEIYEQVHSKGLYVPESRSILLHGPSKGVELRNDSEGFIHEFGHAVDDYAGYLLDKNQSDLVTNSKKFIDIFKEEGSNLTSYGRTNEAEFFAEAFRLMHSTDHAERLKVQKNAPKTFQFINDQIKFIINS
MazF activator = activators of E. coli MazEF toxin-antitoxin RNase | P0AE70 | FAM/BHQ RNA-DNA oligo cleavage fluorescence, 5 h | activation, % at 20 µM | 0.32% of 350,000 active | AID 504720; in the data active = activation above about 50%
BoNT-F LC inh = blocks Botulinum neurotoxin F light chain protease | Multiplex microsphere protease cleavage assay, flow cytometry | inhibition, % at 10 µM | 0.22% of 360,000 active; in the data active = inhibition above about 35%, passing the limit was not always enough; inconclusive = no clear call, values can overlap the other calls; note: plate controls were buffer without enzyme for full effect and enzyme alone for no effect
* = called active by the depositor; ? = inconclusive; / = no result given. Cut-off read from the data, not from the text of the source, unless noted: active = inhibition above about 30%; inconclusive = no clear call, values can overlap the other calls; inactive = below that.

SMILES	BoNT-A LC inh2	Autofluor counter	Anthrax LF inh2	MazF activator	BoNT-F LC inh
C(=N\n1cnnc1)/c1ccc2c(c1)OCO2	-2	24727*	0	2	-3
CC(=O)Nc1nonc1-c1ccccc1	?	20934*	0	-2	-3
CCc1nc2c(OCc3ccc(F)cc3)cccn2c1N(C)C(=O)C(C)C	0	3622	-1	/	0
O=C1C(=O)c2ccc(-c3ccccc3)cc2-c2ccccc21	0	16446*	-1	9	0
O=C(O)c1cccc2cccc(-c3c4ccc(=O)c(O)c-4oc4c(O)c(O)ccc34)c12	-3	2542	-19	-18	-16
CC(=O)O[C@H]1C[C@@]2(O)[C@@H](OC(=O)c3ccccc3)C3[C@@](C)([C@@H](O)C[C@H]4OC[C@@]34OC(C)=O)[C@@H](O)[C@H](OC(C)=O)C(=C1C)C2(C)C (stereo not given in full)	-1	5744	-3	4	0
CCOC(=O)c1c(NC(=O)C(C)OC(=O)c2ccc(NC(=O)CC#N)cc2)sc2c1CCCC2 (stereo not given)	0	?	4	-14	8
N#Cc1ccc(-c2ccc(F)cc2)nc1Oc1ccc(F)cc1	2	21827*	-3	0	1
Cc1cccc(C)c1NC(=O)C1(NC(=O)C2CCCN2C(=O)OC(C)(C)C)CCCCC1 (stereo not given)	2	21811*	0	2	4
COc1ccc(CCN2CC(C(=O)NCc3cn(C)nc3C)CCC2=O)cc1 (stereo not given)	-1	4570	-2	6	0
COc1ccc(CCNC(=O)c2cc(S(=O)(=O)N3CCc4ccccc43)ccc2F)cc1OC	-1	3532	5	3	-3
CCN(CC(=O)Nc1c(F)cccc1F)C(=O)c1ccc2c(c1)C(=O)N(c1ccccc1C)C2=O	0	3801	3	-3	11
Nc1ncnc2c1ncn2[C@@H]1O[C@H](CNCC#Cc2ccccc2)[C@@H](O)[C@H]1O	-1	3425	-2	0	-8
CCOc1c(C(=O)CC)cc2c(C)cc(=O)oc2c1C	0	16306*	-4	2	-1
Cc1ccc2c(c1)[C@H]1[C@H](CO2)[C@H](c2ccccc2)[C@]2(C)C(=O)N(Cc3ccc(F)cc3)CC(=O)N12	0	4079	-4	310*	0
CCCc1nn(C)c2c1C(c1cccnc1)C(C#N)=C(N)O2 (stereo not given)	-3	23902*	-2	0	-6
Cc1ccc(NC(=O)C2c3ccccc3Oc3ccccc32)nc1	0	4787	-5	-1	0
COc1ccc(NC(=O)COC(=O)c2ccc(OCc3c(C)noc3C)cc2)cc1OC	-1	21341*	2	-4	-1
O=C(Nc1oc2ccccc2c(=O)c1-c1ccc2c(c1)OCO2)c1ccco1	0	2852	-2	-3	1
Nc1nonc1C(=O)NCCNCc1c(OCc2ccccc2F)ccc2ccccc12	0	11191	-8	59*	-9
Nc1nc(SCCN2C(=O)c3ccccc3C2=O)n[nH]1	?	18492*	-11	1	5
CCCCCc1nnc(NC(=O)c2cccc(S(=O)(=O)N3CCOCC3)c2)s1	1	2669	1	2	8
Cn1nc(C(F)(F)F)c(/C=N/OC(=O)c2ccccc2)c1SCc1ccc(Cl)cc1	-1	21079*	-2	-7	-1
Cc1ccc(NS(=O)(=O)c2cccc(C(=O)Nc3cccnc3)c2)c(C)c1	0	3842	-2	6	-2
O=C1c2ccccc2C(=O)N1CCSc1ccccc1	?	?	?	3	-5
SMILES	BoNT-A LC inh2	Autofluor counter	Anthrax LF inh2	MazF activator	BoNT-F LC inh
COc1cc2[nH]c(=O)n(CCCCCC(=O)N3CCN(c4ccccc4)CC3)c(=O)c2cc1OC	6	19560*	-2	1	9
CCn1c(=O)cc(OCC(=O)Nc2cc(C)ccn2)c2ccccc21	0	22556*	-1	4	1
COc1ccc(OC)c(N(CCN2C(=O)c3ccccc3C2=O)C(=O)C2CCC(=O)C2C)c1 (stereo not given)	0	3739	-3	8	-3
Clc1ccc2nc(SCc3nnc(-c4ccccc4)o3)[nH]c2c1	?	23021*	1	2	-4
COc1ccc(C(=O)CC2OC(=O)c3ccccc32)cc1OC (stereo not given)	?	21822*	-2	8	0
COC(=O)c1sc(=S)n(-c2cccc(Cl)c2)c1N	-9	26583*	-2	-1	-11
O=C(O)c1ccc2nc(-c3ccco3)c(-c3ccco3)nc2c1	-1	2572	-2	-5	-1
CCCn1ncc(OC)c(Cl)c1=O	3	21990*	-11	-2	2
CC12C=CC3(CN(Cc4ccccc4)C(=O)C3C1C(=O)NCc1ccco1)O2 (stereo not given)	4	20657*	-13	-9	6
COc1ccc(N(CC(=O)Nc2cc(Cl)ccc2OC)S(=O)(=O)c2c(C)noc2C)cc1	?	20289*	-3	-5	-5
Cc1ccc(C(=O)Nn2c(O)c(C=C3N=c4ccccc4=N3)sc2=S)cc1	78*	6339	69*	-3	64*
CCCCn1c(N)c(N(CCOC)C(=O)COC(=O)CCOc2ccc(C)cc2)c(=O)[nH]c1=O	0	3724	-10	-5	-5
O=C(c1cc(-c2cccnc2)nc2ccc(Cl)cc12)N1CCC2(CC1)OCCO2	1	2027	0	-5	3
CCOc1cccc2cc(C(=O)Nc3cc(C)on3)c(=O)oc12	?	24162*	-2	-11	-4
CN(NC(=O)Nc1ccc(Cl)cc1)c1c(Cl)c(Cl)nn1C	0	2595	0	2	-3
CC(O)CNCCNCc1cccs1 (stereo not given)	0	4103	-2	11	-3
CC(=O)N1CCSc2ccc(S(=O)(=O)Nc3ccccc3C)cc21	1	6070	1	-6	-2
Cc1cc(C)nc(N2CCC(C(=O)NCCc3ccc(F)cc3)CC2)n1	?	26052*	0	-2	-9
Cc1cc(C)nc(SCc2nnc(SCC(=O)Nc3nc(-c4ccccc4)cs3)n2C)n1	0	4918	-1	6	-1
Cc1cc(NC(=O)c2cccs2)ncc1NC(=O)C(C)C	1	3603	-8	-4	14
C=CCn1c(O)c(N=NC(=S)Nc2cccc(C)c2)c2ccccc21	30*	2362	9	2	-3
CCOC(=O)c1sc2nc(C)nc(NCc3ccc(F)cc3)c2c1C	-1	4575	-6	-3	-1
CCC1CCCCN1CCCNC(=O)CCCOc1cc(=O)n(C)c2ccccc12 (stereo not given)	0	2086	1	7	0
Cc1cc(C(=O)CCC(=O)Nc2ccc(C(N)=O)cc2)c(C)s1	0	3844	-5	10	7
CCOC(=O)c1ccc(N2CN=C3SCC(=O)N3C2)cc1	?	23262*	0	-7	-3
OCCSc1c(F)c(SCCO)c(SCCO)c(F)c1SCCO	0	23508*	0	1	2
Nc1cc(Br)c(N)c(Br)c1	-2	24247*	-2	11	-9

Source: PubChem BioAssay
